An excerpt weighted towards active compounds, which were near 11% of everything screened.
HCV inh – blocks hepatitis C virus; Huh7.5.1 HCVcc-Cre infection, luciferase reporter, 44 h; Potency, µM (doses to about 41.8 µM), inactives show at the top dose activity change, negative = inhibition, most hits filed as inhibitors; 340,000 compounds, 3.4% hits; AID 651820
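Cells seeded at 1,000/well and cultured 4 h, then compounds added followed by HCVcc-Cre virus (~0.5 moi). After 44 h further culture, luciferase substrate was added, plates held 15 min at room temperature, and luminescence read for 15 sec.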
Pf growth 96h – inhibits malaria parasite growth, 96 h. 320,000 compounds, 6.9% hits. P. falciparum luciferase reporter growth, 96 h. Potency, µM (titrated, usually from 28.7 µM), for inactives: top-dose activity change, negative = inhibition, hits mostly inhibitors. AID 504834
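Erythrocytes infected with luciferase-expressing P. falciparum were dispensed at 2% hematocrit and 0.05% parasitemia (final), then incubated with compounds 96 hours at 37 C in 5% CO2. Luminescence after detection reagent addition reported growth.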
AMA1 RON2 block – AMA1-RON2 (P. falciparum) interaction inhibition; AlphaScreen AMA1-biotinylated RON2 peptide binding; Potency, µM (top dose mostly 58.2 µM), without a hit: at the top dose activity change, negative = inhibition, hits mostly inhibitors; 360,000 compounds, 0.2% hits;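 note: 0% = vehicle wells and -100% = peptide control; nearly all actives have a fitted effect of over 45% in size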
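AMA1 (3D7) with his tag at 25 nM final met compounds first, then biotinylated RON2 peptide at 25 nM; detection used donor plus acceptor beads, 10 µg/mL apiece, read by AlphaScreen after 30 min at room temperature.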
AmpC inh no detg – inhibitors of E. coli AmpC beta-lactamase without detergent | Potency, µM (titrated, usually from 57.1 µM), for inactives: top-dose activity change, negative = inhibition, usual class: inhibitors | AID 485341 | P00811 | 330,000 compounds, 0.52% hits | AmpC nitrocefin hydrolysis, absorbance 480 nm, 0.0001% Triton;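 note: plate controls were no compound for no effect and no enzyme for full effect; nearly all actives have a fitted effect of over 20% in size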
Target sequence (P00811 whole entry, looked up): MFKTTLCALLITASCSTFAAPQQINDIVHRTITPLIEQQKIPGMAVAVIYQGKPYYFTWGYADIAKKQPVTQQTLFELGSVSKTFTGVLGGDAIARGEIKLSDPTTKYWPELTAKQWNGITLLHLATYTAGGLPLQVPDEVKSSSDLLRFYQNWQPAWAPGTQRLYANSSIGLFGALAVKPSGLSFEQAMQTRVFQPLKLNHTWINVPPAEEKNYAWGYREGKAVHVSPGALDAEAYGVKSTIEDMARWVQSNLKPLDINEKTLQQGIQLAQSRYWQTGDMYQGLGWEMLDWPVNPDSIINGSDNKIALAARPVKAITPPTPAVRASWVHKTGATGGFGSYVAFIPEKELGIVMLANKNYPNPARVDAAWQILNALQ
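20 mM phosphate pH 7.0 + 0.01% (detergent screen) or 0.0001% Triton X-100; 5.3 nM AmpC reagent; cpd preinc 15 min RT; nitrocefin (800 uM stock) to start; A480 q20 s × 4 min; Activity was normalised to no-enzyme and no-compound control wells.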
Pf growth 48h – P. falciparum growth inhibition at 48 hours (one generation); P. falciparum luciferase growth in erythrocytes, 48 h; Potency, µM (series often up to 28.7 µM), for inactives: at the top dose activity change, negative = inhibition, most hits filed as inhibitors; 310,000 compounds, 5.9% hits
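Parasite viability was followed by luminescence of a genomically integrated firefly luciferase. Cultures held 0.1% parasitemia at 2% hematocrit (final), incubated under 5% CO2 at 37 C.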
AmpC inh detg – inhibitors of E. coli AmpC beta-lactamase with detergent; P00811; AmpC hydrolysis of nitrocefin, absorbance 480 nm, 0.01% Triton; Potency, µM (top dose mostly 114 µM), inactives show at the highest dose activity change, negative = inhibition, actives largely listed as inhibitors; 370,000 compounds, 0.041% hits;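 note: 0% = no-compound wells and -100% = no-enzyme wells; nearly all actives have a fitted effect of over 25% in size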
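AmpC (5.3 nM in the dispensed reagent) in 20 mM phosphate pH 7.0 with 0.01% (detergent screen) or 0.0001% Triton X-100 was preincubated with compounds for 15 min at room temperature. Nitrocefin was then added from an 800 uM solution, and hydrolysis was followed at 480 nm.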
Numbers without * were called inactive; ? = inconclusive; . = no result shown; [ ] = another dose, or the depositor's remark. Calls come from the whole dose curve; as a rule, active = well fitted curve in the direction sought with a large enough effect; inconclusive = small, poorly fitted or top-dose-only effect, or another doubt; inactive = no such curve, though single readings can be large; an effect the other way counts as inactive or inconclusive. Unless noted, % is set by controls: 0 for no effect and ±100 for the full control effect; potency is the fitted concentration of half-maximal effect.

SMILES	HCV inh	Pf growth 96h	AMA1 RON2 block	AmpC inh no detg	Pf growth 48h	AmpC inh detg
COc1cc(OC)cc(C(=O)Nc2ccc3nc4n(c(=O)c3c2)CCCCC4)c1	?	13µM*	0%	89%	56%	2%
O=c1cc(NCc2ccc3c(c2)OCO3)[nH]c(=O)n1-c1ccc(Cl)cc1	4%	14%	-11%	-21%	-15%	2%
O=C(CN1C(=O)COc2ccccc21)N1CCCC1	15%	4%	-2%	-13%	?	?
CCOC(=O)c1ccc(NC(=O)C2Cc3ccccc3C(=O)O2)cc1 (stereo unspecified)	.	.	.	.	.	3%
Cc1ccccc1-c1nc2scc(CCNS(=O)(=O)c3ccccc3)n2n1	.	.	.	.	.	1%
Cc1ccc(S(=O)(=O)c2cc(OC(=O)c3ccco3)ccc2OC(=O)c2ccco2)cc1	-6%	-14%	-12%	13µM*	-5%	-21%
CCn1c(C)[n+](Cc2ccccc2)c2ccc(Cl)cc21	7%	-82%	19%	-4%	7.4µM*	-5%
Cn1c(N)c(C(=O)CSc2nn(-c3ccccc3)c(=S)s2)c(=O)n(C)c1=O	10µM*	6%	10%	-16%	15%	-16%
CN(C)CCNc1c2c(c(C#N)c3nc4ccccc4n13)CCCC2	-19%	?	13%	115%	?	-11%
CCOC(=O)N1CCN(C(=O)c2ccc3c(=O)n(CCc4ccccc4)c(=S)[nH]c3c2)CC1	-14%	8.3µM*	-27%	-17%	?	1%
CCOc1ccc(C2C(C(N)=O)=C(C)Nc3nc(SCc4ccccc4)nn32)cc1 (stereo unspecified)	.	.	.	.	.	-5%
CCSc1ccc([C@@H]2[C@H]3C(=O)N(CC)C(=O)[C@H]3[C@]3(C(=O)OC)CCCCN23)cc1	4%	4.7µM*	-13%	134%	4.1µM*	-9%
CN(C)c1ccc(NC(=O)CN2C(=O)c3ccccc3Sc3ccc(C(=O)N4CCCC4)cc32)cc1	.	.	.	.	.	7%
CCc1cccc(NC(=O)C2CCCN(c3ncnc4c3nc3n4CCCCC3)C2)c1 (stereo unspecified)	11µM*	?	-7%	181%	?	-4%
O=c1c(-c2c(O)cc(O)c3c(=O)cc(-c4ccc(O)cc4)oc23)c(-c2ccc(O)cc2)oc2cc(O)cc(O)c12	20%	40%	-30%	20µM*	-2%	2%
Cc1ccc(Nc2nc(N3CCOCC3)c3ccccc3n2)cc1	?	10µM*	-6%	-12%	.	-6%
CC[C@]12C(=O)N(C)C[C@H]([C@@H]3C(=O)N(Cc4ccccc4)C(=O)[C@@H]31)N2C(=O)c1ccc(C(F)(F)F)cc1	6%	.	0%	.	.	.
CCc1ccccc1NC(=O)Nc1ccc2snnc2c1	.	.	.	.	.	20%
CCn1cnc2scc(-c3ccc(OC)cc3)c2c1=O	-14%	10µM*	-3%	-12%	-2%	-1%
CC(=O)c1ccccc1OCC(O)CN1CCN(C(c2ccccc2)c2ccccc2)CC1 (stereo unspecified)	10µM*	?	-11%	42%	?	1%
Cc1cc(-c2nnc(CCC(=O)N(C)CCc3ccccc3)o2)no1	-3%	9%	-6%	0%	25%	-1%
CCOC(=O)c1ccc(NC(=O)CSc2nnc(CNC(=O)c3ccc(OC)cc3)n2CC)cc1	.	.	.	.	.	2%
O=C(CC1S/C(=N/N=C/c2cccs2)NC1=O)Nc1ccc(Cl)cc1 (stereo unspecified)	35%	1.9µM*	47%	-32%	-5%	-17%
CCOCCCn1c(C)nc2c(c1=O)c1nc3ccccc3nc1n2CCC1=CCCCC1	-2%	2.6µM*	12%	30%	?	-11%
Cc1ccc(Nc2nc(C)cc(C)n2)c(C(=O)O)c1	.	.	.	.	.	8%
SMILES	HCV inh	Pf growth 96h	AMA1 RON2 block	AmpC inh no detg	Pf growth 48h	AmpC inh detg
COc1ccc2c(c1)N(C[C@H](C)CN(C)C)c1ccccc1S2	-19%	.	?	.	.	.
Cc1ccccc1C(=O)N1CCN(c2ncnc3c2cnn3-c2ccccc2)CC1	7.9µM*	20%	-2%	28%	?	?
COc1cc2c(=O)n(-c3ccc(C)cc3)c(=O)n(CC(=O)c3ccc4c(c3)OCO4)c2cc1OC	0%	38%	-3%	2%	12µM*	4%
CCc1cccc(C)c1NC(=O)CCCn1c(C)c2cnn(-c3ccccc3)c(=O)c2c1C	.	.	.	.	.	-4%
Cc1cc(C)cc(CC(Cc2nc3ccccc3[nH]2)c2nc3ccccc3[nH]2)c1 (stereo unspecified)	5µM*	121%	14%	-15%	2.3µM*	?
CC(C)Oc1ccc(S(=O)(=O)N2CCOCC2)cc1NC(=O)C(C)Oc1ccc(F)cc1 (stereo unspecified)	?	?	-7%	105%	13µM*	0%
O=C(Nc1cccc(NC(=O)C2CCCO2)c1)C1CCCO1 (stereo unspecified)	20%	2%	17%	-13%	42%	2%
O=C(CCn1c(=O)c2ccccc2n(Cc2cccc(Cl)c2)c1=O)NCCc1ccccc1	.	.	.	.	.	-3%
O=C1CCC(C(=O)Nc2ccc(Cl)cc2)N1 (stereo unspecified)	-9%	5.2µM*	-2%	-23%	2%	-6%
C[C@@H](NC(=O)c1nc[nH]c1C(=O)N[C@@H](Cc1ccccc1)C(=O)OC(C)(C)C)c1ccccc1	-3%	?	77%	33%	?	12%
COc1ccc(Oc2coc3cc(OC(=O)c4cccs4)ccc3c2=O)cc1	-7%	4.1µM*	-7%	-34%	54%	-19%
CC[C@@H](C)[C@@H](C(=O)N1CCN(C(=O)OC(C)(C)C)CC1)n1cc(CCCN=C(NC(=O)OC(C)(C)C)NC(=O)OC(C)(C)C)nn1	-12%	?	-1%	136%	?	1%
CCc1c(C#N)c(SCCC(=O)Nc2cccc(OC)c2)nc2c1C(=O)CC(C)(C)C2	10µM*	.	-4%	-23%	?	-7%
CC(Oc1ccccc1)C(=O)NC1C(=O)N2C1SC(C)(C)C2C(=O)O (stereo unspecified)	12%	52%	0%	?	14%	35µM*
C[C@H]1CCC/C=C/[C@@H]2C[C@H](O)C[C@H]2[C@H](O)[C@H](S(=O)c2ccc(O)cc2)CC(=O)O1 (stereo partly specified)	0.56µM*	.	1%	.	.	.
CCOc1ccccc1N1CCN(C(=O)NC(C)c2ccc(F)c(F)c2)CC1 (stereo unspecified)	-25%	-25%	11%	95%	?	-2%
CC(C)NC(=O)C1CCN(c2nc3ccccc3nc2C(F)(F)F)CC1	.	.	.	.	.	-10%
COc1ccc(C(O)(C(C)C)C(CN2CCOCC2)c2ccc(Cl)cc2)cc1 (stereo unspecified)	?	0%	-2%	176%	8.3µM*	-5%
